Screening results from PubChem.
HCMV inh – qHTS Assay for inhibitors of the human cytomegalovirus (HCMV). HFF cells, HCMV-luciferase reporter, 72 h; active compounds read low. activity change, negative = inhibition, % at 57.5 µM. AID 1259415, 2018. hit rate 4.5% among 410,000; in the data active = activity change below about -60%; inconclusive = no clear call, values can overlap the other calls; inactive = above about -39%; note: % is set by controls: 0 for no effect and ±100 for the full control effect
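Screen run at 2 compound doses on HFFs infected with reporter HCMV, MOI 1 PFU/cell. Luciferase activity from cell lysates at 72 h post infection gave inhibition relative to buffer-only and Salinomycin wells.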
CHX counter – Cycloheximide Counterscreen for Small Molecule Inhibitors of Shiga Toxin; cell reporter, cycloheximide protein synthesis inhibition counterscreen; max response, %; hit rate 12% among 300,000; AID 2314, 2010; in the data active = max response mostly above about 13%, no sharp cut-off; inactive = mostly below about 14%; note: read at 38.3 µM for the half of the compounds with a filed dose; 0% is about no effect
Shiga toxin inh – A qHTS for Small Molecule Inhibitors of Shiga Toxin. Vero cells, Shiga toxin protein synthesis inhibition reporter. inhibition, % at 38.7 µM. hit rate 9.2% among 290,000. AID 2315, 2010; in the data active = inhibition mostly above about 28%, no sharp cut-off; inactive = mostly below about 43%; note: 0% is about no effect
HCV inhibitor – qHTS Assay for Inhibitors of Hepatitis C Virus (HCV); Huh7.5.1 HCVcc-Cre infection, luciferase reporter, 44 h; Potency, µM (titrated, usually from 41.8 µM), for the others: at the highest dose activity change, negative = inhibition, most hits filed as inhibitors; hit rate 3.4% among 340,000; AID 651820, 2012; note: potency is the fitted concentration of half-maximal effect; % is set by controls: 0 for no effect and ±100 for the full control effect
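1,000 cells/well; 4 h culture; + compound; + HCVcc-Cre (~0.5 moi); 44 h; luciferase substrate, RT 15 min; read 15 sec.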
Pf growth 96h – Primary qHTS for delayed death inhibitors of the malarial parasite plastid, 96 hour incubation | hit rate 6.9% among 320,000 | P. falciparum luciferase reporter growth, 96 h | AID 504834, 2011 | Potency, µM (titrated, usually from 28.7 µM), without a hit: at the highest dose activity change, negative = inhibition, most hits filed as inhibitors; note: potency is the fitted concentration of half-maximal effect; % is set by controls: 0 for no effect and ±100 for the full control effect
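P. falciparum expressing integrated firefly luciferase grown in erythrocytes (2% hematocrit, 0.05% parasitemia final) with compounds for 96 hours at 37 C, 5% CO2. Growth inhibition read as loss of luminescence after adding luciferase detection reagent.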
Pf growth 48h – Primary qHTS for delayed death inhibitors of the malarial parasite plastid, 48 hour incubation | AID 504832, 2011 | Potency, µM (series often up to 28.7 µM), for inactives: at the highest dose activity change, negative = inhibition, actives largely listed as inhibitors | P. falciparum luciferase growth in erythrocytes, 48 h | hit rate 5.9% among 310,000; note: potency is the fitted concentration of half-maximal effect; % is set by controls: 0 for no effect and ±100 for the full control effect
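Luminescence readout; reporter = integrated firefly luciferase in P. falciparum. RBC culture at 2% hematocrit, 0.1% parasitemia final, 37 C/5% CO2; decreased signal taken as growth inhibition.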
* = called active by the depositor; i = inactive; u = inconclusive; x = no result shown; [ ] = remark or other dose. Rows were chosen to be rich in hits. Some 21% of all compounds tested hit in one or more screens of this group. Unless noted, calls come from the whole dose curve; as a rule, active = well fitted inhibition curve with a large enough effect; inconclusive = small, poorly fitted or top-dose-only effect, or another doubt; inactive = no such curve, though single readings can be large or run the other way.

SMILES	HCMV inh	CHX counter	Shiga toxin inh	HCV inhibitor	Pf growth 96h	Pf growth 48h
Cc1ccc(S(=O)(=O)c2cnc(SCC(=O)Nc3cccc(Cl)c3)nc2N)cc1C	9	x	x	x	x	x
O=C(COc1ccc(Br)cc1CNCCCN1CCOCC1)Nc1ccccc1	-10	-1	13	u	2.9µM*	3.7µM*
COc1ccccc1-n1c(CNC(=O)c2ccc(S(=O)(=O)N3CCCCC3)cc2)n[nH]c1=S	-70*	-1	-14	17%	2%	-3%
CN(C)CCCNC(=O)c1ccccn1	11	-5	-6	23%	1%	x
CCOc1ccc(Cn2c(CNS(=O)(=O)c3cccs3)nc3cccnc32)cc1	23	x	x	x	x	x
COc1ccc(CNC(=O)c2ccc(NC(=O)N3CCCCc4ccccc43)cc2)c(OC)c1	3	x	x	x	x	x
CCOC(=O)c1c(NC(=O)CSc2nc3ccc(C)cc3[nH]2)sc2c1CC(C)(C)NC2(C)C	-20	x	x	6.3µM*	4.7µM*	4.7µM*
COc1ccccc1-c1nc(C#N)c(N2CCN(Cc3ccccc3)CC2)o1	-33	10	15	11µM*	x	u
COC(=O)[C@@]1(Cc2ccc(F)cc2)[C@H]2c3cc(C(=O)N(C)C)n(CCO)c3C[C@H]2CN1C(=O)c1ccccc1	-19	x	x	x	x	x
O=C(Nc1ccn(Cc2ccc(Cl)cc2)n1)c1ccc2c(c1)OCO2	21	22	50*	12%	x	4%
CC(C)(C)c1csc(N/N=C/c2ccc(O)cc2)n1	-13	47*	91*	u	u	19%
O=C(Nc1ccc(N2CCN(C(=O)c3cccs3)CC2)c(Cl)c1)c1ccco1	15	8	4	u	u	x
Cn1c(SCc2cccc(F)c2)nnc1-c1ccccn1	-7	36*	58*	-2%	-9%	61%
C/C(=N\NC(=S)NCCc1ccccc1)c1cccc(Br)c1	30	1	13	-17%	-32%	3%
COc1ccc(-c2csc(NC3OC(=O)c4c3ccc(OC)c4OC)n2)cc1OC (configuration not stated)	-98*	12*	12	-77%	u	-6%
COc1ccc(S(=O)(=O)NCC(c2cccnc2)N2CCN(c3ccc(F)cc3)CC2)cc1C (configuration not stated)	-20	-5	-6	-8%	237%	4.7µM*
Cc1cc(C)c(S(=O)(=O)N2CCC(N3CCN(Cc4ccc(F)cc4)C(=O)C3=O)CC2)c(C)c1	5	x	x	x	x	x
COc1cc(C2C3=C(COC3=O)Oc3cc4c(cc32)OCO4)ccc1OC(C)=O (configuration not stated)	-28	x	x	-12%	x	x
CCOC(=O)c1c(S(=O)(=O)N2CCCC(C(=O)Nc3ccc(C)cc3C)C2)c(C)n(CC)c1C (configuration not stated)	-9	x	x	x	x	x
CCCc1cc(C(=O)NNC(=S)NC2CCCCC2)cs1	2	22*	34	0%	57%	57%
Oc1ccc(OCc2ccccc2)cc1	x	x	x	x	u	-27%[12.8 µM]
O=C(CSc1nnc(-c2ccc3c(c2)OCCO3)o1)NC1CCCCC1	x	-2	19	x	u	41%
CCC(=O)Nc1nc2ccc([N+](=O)[O-])cc2s1	-60*	10	14	-4%	46%	81%
C[C@@H]1CN([C@@H](C)CO)C(=O)CCCn2nncc2CO[C@H]1CN(C)S(=O)(=O)c1cn(C)cn1	23	x	x	x	x	x
CC(=O)Nc1nc(-c2ccccc2)ns1	19	23*	38*	-14%	146%	161%
SMILES	HCMV inh	CHX counter	Shiga toxin inh	HCV inhibitor	Pf growth 96h	Pf growth 48h
CCOC(=O)c1[nH]c2c(c1-c1ccc(OC)cc1)C(=O)CC(c1ccc(OC)c(OC)c1)C2 (configuration not stated)	-22	-1	11	u	8.3µM*	u
COc1ccc(/C(C)=N/NC(=S)NCCc2ccccc2)cc1	-114*	4	17	-12%	u	u
CCCN1CCC(=O)N([C@H](CN=[N+]=[N-])Cc2ccccc2)CC1	-5	-2	-4	-1%	u	5%
Cc1ccc(OCC(=O)NNC(=O)C(C)Sc2ncnc3sc(C)c(C)c23)cc1 (configuration not stated)	-18	-1	-6	0%	-17%	15%
CNC(=S)SCCOc1ccccc1C	-69*	10	17	39%	u	13%
O=C(NCCn1cc(SCC(=O)N2CCOCC2)c2ccccc21)c1ccccc1	10	19*	37*	-18%	44%	13%
COCCNC(=O)c1cnn(-c2ccc(C)cc2C)c1C1CCN(C(=O)OC(C)(C)C)CC1	11	x	x	x	x	x
CCc1cccc(C)c1NC(=O)c1cc(S(=O)(=O)N2CCCCCC2)cn1C	-18	x	x	x	x	x
CCC(C(=O)NC1CCCCC1)n1c(SCc2cccc(F)c2)nc2ccncc21 (configuration not stated)	-33	10	-6	u	-13%	-22%
OCc1ccccc1OCCCOc1cccc2cccnc12	2	26*	53*	-8%	u	22%
O=C(CSc1ccccc1)NNC(=O)c1ccncc1	4	x	x	-3%	14%	-15%
Cc1ccc(/C=C(/C#N)C(=O)NC(=O)Oc2ccccc2)cc1	18	16	17	18%	x	14%
COc1ccc(N2CCOCC2)c(NC(=O)c2cccc3ccccc23)c1	-30	-3	-3	u	7%	3.7µM*
Cc1ccc(C)c(NC(=O)CN2C(=O)CCc3cc(S(=O)(=O)N4CCCCC4)ccc32)c1	10	x	x	x	x	x
Cn1nc(-c2ccccc2)cc1NC(=O)c1ccc(Cl)cc1	u	x	x	3%	63%	1%
Cc1nc2cc(-c3sccc3-n3cccc3)nn2c(C)c1C	60	34*	60*	-6%	34%	1%
Cc1c(NC(=O)c2nn(CC(C)C)c(=O)c3ccccc23)c(=O)n(-c2ccccc2)n1C	-13	x	x	1%	u	-12%
Cc1ccc(SCc2c(C(=O)N/N=C/c3cccs3)nnn2-c2nonc2N)cc1	-22	x	x	x	x	x
Cc1cc(NCCN2CCOCC2)c2ccc3ccccc3c2n1	-69*	23*	84*	-18%	2%	u
O=C(c1cccc([N+](=O)[O-])c1)c1ccc2c(c1)OCCOCCOCCOCCO2	31	-1	-15	-8%	128%	58%
COc1ccc(C(CC(=O)Nc2ccc(C(C)=O)cc2)N2Cc3ccccc3C2=O)cc1 (configuration not stated)	60	x	x	x	x	x
CCc1ccc(NC(=O)c2ccccc2NC(=O)C2CCCO2)cc1 (configuration not stated)	58	65*	51	x	157%	x
